# Records with an inconclusive call do not appear. Unmarked numbers belong to inactive results. The source made the active and inactive calls. The call rests on the fitted dose curve; in most records, active means well fitted activation curve with a large enough effect in the repeat runs; inconclusive means weak or mixed curves; inactive means flat fitted curve, though single readings scatter.
# Assay: A CellTox Green Cytotoxicity Assay to monitor cytotoxicity in HEK293 cells - 40 hour (AID 1224871); further: nearly all actives have a fitted effect of over 45% in size
# Conditions: CellTox Green fluorescence; series mostly up to 76.8 µM; cytotoxicity increase: at the top concentration
# Excerpt: National Center for Advancing Translational Sciences [NCATS]
# NIH Chemical Genomics Center [NCGC]
# U.S. Environmental Protection Agency [EPA]
# National Institutes of Environmental Health Sciences [NIEHS]
# National Toxicology Program [NTP]
# Cell-based models are critical for drug discovery. Determining the natural cytotoxic effects resulting from test compounds is an essential research activity. A CellTox Green Cytotoxicity Assay to monitor cytotoxicity in real time of continues cell culture during 40 hours of the compound treatment was used to screen Tox21 10K library compounds in Hek293 cells. CellTox Green Cytotoxicity Assay is a nonlytic, homogeneous, biofluorescent method to measure cytotoxicity in cell culture after experimental manipulation. The assay system uses a proprietary asymmetric cyanine dye that is excluded from viable cells but preferentially stains the dead cell's DNA. […] Viable cells produce no appreciable increases in fluorescence. Therefore, the fluorescence signal produced by the binding interaction with dead cell DNA is proportional to cytotoxicity.
# The mixture of Hek293 cell suspension and reagents were dispensed at 600cells/6 ul/well in 1536-well tissue culture treated black solid bottom plates using a Multidrop dispenser. After the assay plates were incubated at a 37 C/5% CO2 incubator for 5 hours, 23 nL of compounds dissolved in DMSO, positive and negative controls was transferred to the assay plate by a pintool work station. The plates were incubated at 37 C for 40 hours. The fluorescence intensity were measured at 0h, 8h, 16h, 24h, 32h and 40h time points using ViewLux plate reader during compound treatment.
# On the % scale 0 is the no-effect control and ±100 the full control effect; potency means the concentration at half of the fitted maximal effect.
Structure (SMILES),cytotoxicity increase,Potency
CCCCC(CC)COC(=O)CCCCC(=O)OCc1ccccc1 (stereo not given),-10.2%,–
O=C(/C=C/c1ccccc1)OC/C=C/c1ccccc1,-3.88%,–
Nc1ccc(Oc2ccc(Cl)cc2)cc1,14.3%,–
CCO[C@@H]1O[C@H](C(COCc2ccccc2)OCc2ccccc2)[C@H](OCc2ccccc2)[C@H]1O (stereo not given in full),-7.58% [at 35.3 µM],–
C=CCCC(=O)/C=C/C1C(C)=CCCC1(C)C (stereo not given),–,24.5 µM (active)
CCCCC/C=C\C/C=C\CCCCCCCC(=O)O,–,inactive
O=C1CCCCCCCCCCCCCCCO1,–,24.5 µM (active)
O=C1OC2(c3ccc(O)cc3Oc3cc(O)ccc32)c2ccc(N=C=S)cc21,–,12.5 µM (active)
CC(C)NC[C@@H](O)COc1ccc(CC(N)=O)cc1,-6.95% [at 35.3 µM],–
CCCCCCCCCCCCOCCOCCOCCOCCOCCOCCOCCOCCOCCO,–,10.7 µM (active)
CCCC(=O)OCCc1ccccc1,–,49 µM (active)
NC(=O)c1cccc([N+](=O)[O-])c1,-2.67%,–
Cc1ccc(C(C)C)cc2c(C)ccc1-2,24.2% [at 35.3 µM],–
CC(=O)Oc1cc2c(s1)CCN(C(C(=O)C1CC1)c1ccccc1F)C2 (stereo not given),-1.31% [at 35.3 µM],–
O=C(O)Cc1ccc2c(c1)C(=O)c1ccccc1CO2,-3.65% [at 35.3 µM],–
CCCC(=O)OCOC(=O)C1=C(C)NC(C)=C(C(=O)OC)C1c1cccc(Cl)c1Cl (stereo not given),-6.23% [at 35.3 µM],–
COc1ccc2c(c1)c(CC(=O)OC/C=C(\C)CC/C=C(\C)CCC=C(C)C)c(C)n2C(=O)c1ccc(Cl)cc1,13.8% [at 35.3 µM],–
C=Cc1ccccc1C=C,-7.04% [at 200 µM],–
OC1CCC(C2CCCCC2)CC1 (stereo not given),13.4%,–
Cc1ccc(O)c(N)c1,-2.9%,–

Structure (SMILES),cytotoxicity increase,Potency
[Cu+],-5.28%,–
CCOC(=O)NNc1ccc(N(CC)CC(C)O)nn1 (stereo not given),-17.2% [at 35.3 µM],–
CC(C)=CCC1=C(O)c2ccccc2C(=O)C1=O,-1.31%,–
CC(C)(C)c1ccc(C(O)CCCN2CCC(C(O)(c3ccccc3)c3ccccc3)CC2)cc1 (stereo not given),–,7.56 µM (active)
O=C1C(c2[nH]c3ccc(S(=O)(=O)O)cc3c2O)=Nc2ccc(S(=O)(=O)O)cc21,-12.9%,–
O=c1c(O)c(-c2ccc(O)cc2O)oc2cc(O)cc(O)c12,-8.83%,–
O=c1[nH]c(=O)n([C@H]2C[C@H](O)[C@@H](CO)O2)cc1F,-2.25% [at 35.3 µM],–
COC1=C(OC)C(=O)C(CCCCCCCCCCO)=C(C)C1=O,7.52% [at 35.3 µM],–
CCCCOC(=O)CC,0.0464%,–
O=[N+]([O-])c1ccc(F)c(Cl)c1,-9.15%,–
COCCOc1cc2cc(C(=O)NC3CCN(C(C)C)CC3)n(CC(=O)Nc3ccc(Cl)cn3)c2cn1,-11.7%,–
Cc1ccc(N/N=c2\c(=O)cc/c(=N\Nc3ccc(S(=O)(=O)O)cc3)c2=O)c(C)c1,-27.2%,–
CCc1ccc(Br)cc1,2.15%,–
CN1CCN2c3ccccc3Cc3ccccc3C2C1 (stereo not given),20.6% [at 35.3 µM],–
CC(C)(C)c1csc(-c2cc3cc(OCc4ccccc4CC(=O)O)ccc3o2)n1,–,54.9 µM (active)
CCCCOC(=O)CO,3.28%,–
CC(C)CCCCCOC(=O)CCS,-6.31%,–
O=c1oc2cc(O)ccc2c2oc3cc(O)ccc3c12,1.51%,–
C=CC(=O)OCCOC(=O)C=C,–,43.6 µM (active)
CCN(CC)c1ccc2c(-c3ccc(S(=O)(=O)O)cc3S(=O)(=O)[O-])c3ccc(=[N+](CC)CC)cc-3oc2c1,-12.6%,–
